Anthrax LF inh2: blocks Bacillus anthracis lethal factor protease; P15917; multiplex microsphere protease cleavage assay, LF; inhibition, % at 10 µM; actives 0.12% (n = 360,000); AID 588501; note: plate controls were buffer without enzyme for full effect and enzyme alone for no effect
MazEF act: increases E. coli MazEF RNase cleavage of RNA; FAM/BHQ RNA-DNA oligo cleavage fluorescence, 5 h; activation, % at 20 µM; actives 0.32% (n = 350,000); P0AE70; in the data active = activation above about 50%
Target sequence (P0AE70 whole entry, looked up): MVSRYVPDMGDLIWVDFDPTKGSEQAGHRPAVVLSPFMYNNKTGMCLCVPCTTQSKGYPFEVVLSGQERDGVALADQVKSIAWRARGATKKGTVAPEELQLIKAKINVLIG
BoNT F protease: blocks Botulinum neurotoxin F light chain protease | inhibition, % at 10 µM | Multiplex microsphere protease cleavage assay, flow cytometry | actives 0.22% (n = 360,000); in the data active = inhibition above about 35%, passing the limit was not always enough; inconclusive = no clear call, values can overlap the other calls; note: plate controls were buffer without enzyme for full effect and enzyme alone for no effect
BoNT A protease: blocks Botulinum neurotoxin A light chain protease; inhibition, % at 10 µM; multiplex microsphere protease substrate cleavage, flow cytometry; actives 0.17% (n = 360,000); note: plate controls were buffer without enzyme for full effect and enzyme alone for no effect
Bead autofluor: compound fluorescence in toxin protease inhibitor counterscreen; compound autofluorescence counterscreen, microsphere flow cytometry; active compounds read high; fluorescence intensity (no concentration beside the values); actives 3.1% (n = 360,000); AID 624483; in the data active = fluorescence intensity above about 16000; inconclusive = no clear call, values can overlap the other calls
VHR inh abs: blocks human VHR1 dual specificity phosphatase. P51452. recombinant VHR phosphatase, pNPP absorbance. inhibition, % at 13.3 µM. actives 0.52% (n = 290,000). AID 1654; in the data active = inhibition above about 50%
Target sequence (P51452 whole entry, looked up): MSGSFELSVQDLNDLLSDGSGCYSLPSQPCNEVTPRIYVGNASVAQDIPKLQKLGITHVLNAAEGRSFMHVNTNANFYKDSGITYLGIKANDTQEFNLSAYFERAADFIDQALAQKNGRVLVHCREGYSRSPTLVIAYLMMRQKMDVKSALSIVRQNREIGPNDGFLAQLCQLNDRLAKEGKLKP
An asterisk follows results filed as active; i = inactive; ? = inconclusive; / = no result shown; + = active, no number. Compounds with a hit are over-represented: about 4% of the library has one in this group of screens. Cut-off read from the data, not from the text of the source, unless noted: active = inhibition above about 30%; inconclusive = no clear call, values can overlap the other calls; inactive = below that.

SMILES	Anthrax LF inh2	MazEF act	BoNT F protease	BoNT A protease	Bead autofluor	VHR inh abs
CCCc1cc(=O)[nH]c(SCC(=O)N(C)CC(=O)Nc2ccc(C)cc2)n1	-1.6	-9.1	-2.2	-0.5	4625	23.4
CC1CN(C(=O)COC(=O)c2ccc(Cl)c(S(=O)(=O)N3CCCCC3)c2)CC(C)O1 (stereo not given)	-0.9	-0.2	-2.8	-0.5	2274	-0.2
O=C(NCCCN1CCOCC1)c1cccs1	-4.8	1.9	5.4	?	19558*	-7.5
COCCN1C(=O)C(=O)/C(=C(/O)c2ccc(C)cc2)C1c1ccccn1 (stereo not given)	8.6	-11.2	10.5	0.1	4725	16.5
c1csc(-c2cnc3n2CCCC3)c1	-3.6	4.7	-26.8	-0.8	4734	31.6
Cc1ccc(OCC(=O)N/N=C/c2cccnc2)cc1	-1.8	0.5	-1.4	-2.3	6835	9.2
O=C(O)c1cc(Cl)ccc1NC(=O)C1CCCO1 (stereo not given)	2.8	5.5	-8.7	-0.4	9580	-0.2
O=C(O)Cn1cc(C(=O)c2ccccc2)c2ccccc21	2.2	-4.2	10.4	9.0	18398*	10.9
O=C(CCc1ccccc1)Nc1ccc(F)cc1F	-6.9	0.8	7.1	0.0	4987	28.6
CC(C)OC(=O)c1cccnc1N1CCN(c2ccc(F)cc2)CC1	-2.6	-19.1	-1.8	-2.1	23861*	35.5
COc1ccc(Cl)cc1-c1nc(SCC(=O)NC(C)C)n[nH]1	0.1	17.0	-0.3	0.8	4338	22.3
Cn1nnnc1SCC(=O)c1c(N)n(C2CC2)c(=O)[nH]c1=O	-14.4	-0.8	2.6	-0.1	3757	/
O=[N+]([O-])c1cc(C(F)(F)F)cc([N+](=O)[O-])c1NN=C1CCCCC1	-2.2	-4.0	-3.2	-1.1	2008	-3.4
COc1ccc(OC/C(O)=C(\C#N)c2nc3ccccc3[nH]2)cc1	2.2	1.6	-15.2	-0.5	2579	-7.3
O=C(NNC(=O)c1ccccc1Br)c1ccc(SCC2CCCO2)c([N+](=O)[O-])c1 (stereo not given)	-0.8	8.2	5.5	3.9	21390*	40.7
COc1cccc(C(=O)N2CCN(C3CCN(Cc4ccccc4)CC3)CC2)c1	/	/	/	/	/	28.6
COc1ccc(N2C(=O)CCC(C(C)=O)=C2C)cc1	-2.3	-2.8	1.3	?	22405*	18.9
COC(=O)c1ccccc1NC(=O)CSc1[nH]c(=O)cc(C)c1C#N	-2.3	3.3	2.0	0.5	4483	18.5
COc1ccccc1NC(=O)Nc1c(C)n(C)n(-c2ccccc2)c1=O	-5.2	-2.2	2.4	?	21129*	20.7
O=C(Nc1ccc(Cl)cc1)NN1CCCCCC1	1.4	4.0	-4.1	-0.3	3799	/
COCCSc1nnc(NC(=O)C2CCCCC2)s1	-1.5	4.0	-2.2	-1.2	17088*	33.4
COc1cc2nc3c4ccccc4n(CC#N)c3nc2cc1OC	/	/	/	/	/	3.1
CCOC(=O)c1ccc(NC(=O)N2CCN(C3CCCCC3)CC2)cc1	-2.8	-3.9	-2.8	-0.6	16368*	17.1
CC(=O)Nc1cccc(NC(=O)c2ccc(Br)cc2)c1	-3.9	4.1	-7.2	-0.7	4321	19.7
CCNC(=S)N1CCN(S(=O)(=O)c2ccccc2C(F)(F)F)CC1	0.6	11.2	-5.8	-0.9	3288	1.5
SMILES	Anthrax LF inh2	MazEF act	BoNT F protease	BoNT A protease	Bead autofluor	VHR inh abs
CN(C)CCN1C(=O)c2oc3ccccc3c(=O)c2C1c1ccccc1 (stereo not given)	/	/	/	/	/	21.3
CC(C)c1nnc(NC(=O)Cn2nc(-c3ccc4c(c3)OCCO4)ccc2=O)s1	-8.4	-0.2	-8.3	-3.5	17082*	4.0
Cc1cc(C)n(-c2nnc(NC(C)(C)C)nn2)n1	-1.6	-4.7	-0.6	1.1	2650	-5.6
Cc1cc(N2CCCC2)c(C)cc1C=O	-4.1	-21.7	-17.4	1.7	22088*	30.9
CC(=O)Nc1cccc(C(=O)/C=C/c2ccc(N(C)C)cc2)c1	6.7	145.3*	3.0	12.0	6083	-3.9
CCOC(=O)c1[nH]c(C)c(C(=O)N2CCN(c3ccc(F)cc3)CC2)c1C	-2.5	-2.4	2.0	3.8	21567*	-2.0
O=C(Nc1ccc(N2CCOCC2)cc1)c1ccc(S(=O)(=O)N2CCCCC2)cc1	-1.6	6.7	0.7	0.4	10575	11.6
Cc1nc2ccc3[nH]snc3c2n1	-1.3	1.8	2.3	0.0	23032*	6.7
Cc1ccc(S(=O)(=O)c2nc(Nc3ccccc3N3CCOCC3)sc2Cl)cc1	-0.3	-8.6	-2.1	1.1	16143*	15.2
CCCOc1ccc(C2c3c(oc4cc(C)c(C)cc4c3=O)C(=O)N2CCCN(C)C)cc1 (stereo not given)	1.0	38.3	1.5	2.1	5934	25.2
COc1ccccc1CNS(=O)(=O)c1cccs1	10.2	8.4	?	0.7	4339	-0.7
Cc1ccccc1NC(=O)Cn1nnc(-c2ccc(N3CCOCC3)cc2)n1	-6.4	1.5	-3.5	?	22327*	18.7
C/C(=C/C(=O)NCc1ccccc1)C(=O)O	-6.0	1.9	2.4	-0.1	22169*	18.9
Cc1ccc(Nc2nc(N)nc(CSC(=S)N3CCOCC3)n2)cc1	13.7	-0.5	10.6	2.3	7825	2.7
Cc1ccc(S(=O)(=O)N2CCN(C(=O)N3CCOCC3)C2C)cc1 (stereo not given)	-0.6	-2.8	-0.6	-1.1	23303*	23.8
COc1cc(OC)c(C2=NOC(C(=O)N3CCCc4ccccc43)C2)cc1Cl (stereo not given)	-7.1	-4.3	0.2	-1.7	23619*	31.0
Cc1ccc2c(c1)N(CCC(=O)NCCN1CCOCC1)C(=O)CO2	0.0	2.5	-2.7	-0.9	20041*	6.0
COc1ccc(C2=NOC(C(=O)N3CCOCC3)C2)cc1OC (stereo not given)	-0.2	-7.5	-5.3	-5.0	23787*	11.7
Cc1ccc(N2CCN(CCc3nc4cc(NC(=O)c5ccco5)ccc4n3C)CC2)cc1	-5.6	3.6	-3.8	-2.1	24375*	6.7
O=C(N/C(=C\c1ccccc1)C(=O)N1CCOCC1)c1ccccc1Cl	-33.4	3.1	-223.0	-141.5	42511*	0.5
COc1cc(Cl)c(C)cc1NC(=O)CSc1ccc(C)cc1	0.3	-7.5	-3.7	-3.3	23633*	7.7
O=C(COC(=O)C1(c2ccc(F)cc2)CCCC1)NC1CC1	1.2	-1.1	-2.9	-3.2	17844*	10.4
CCN(CC)CCOC(c1ccccc1)c1ccc(C)cc1 (stereo not given)	1.4	3.4	-6.8	-0.3	2450	-4.8
CCc1nc(NCc2ccccn2)c2oc3ccccc3c2n1	0.8	7.2	-5.7	-0.1	3285	20.6

Screens as filed in PubChem.
